Records with an inconclusive call do not appear. Activity calls are given as the source filed them. Calls come from the whole dose curve.
assay: qHTS assay to identify small molecule agonists of the hypoxia (HIF-1) signaling pathway - cell viability counter screen (AID 1224844); settings: HRE-bla ME-180 viability, CellTiter-Glo luminescence, 17 h; series mostly up to 76.8 µM; activity change, negative = cytotoxicity: at the top concentration; note: nearly all actives have a fitted effect of over 50% in size
Text: National Center for Advancing Translational Sciences [NCATS]
NIH Chemical Genomics Center [NCGC]
U.S. Environmental Protection Agency [EPA]
National Institutes of Environmental Health Sciences [NIEHS]
National Toxicology Program [NTP]
U.S. Food and Drug Administration [FDA]
Hypoxia-inducible factor-1 (HIF-1) is the major hypoxia-regulated transcription factor that controls cellular responses to low oxygen concentration. HIF-1 is composed of two subunits: hypoxia responsive HIF-1-alpha and constitutively expressed HIF-1-beta, which is also known as aryl hydrocarbon receptor nuclear translocator. During hypoxic conditions, HIF-1-alpha heterodimerizes with HIF-1-beta and translocates into the nucleus where the HIF-1 complex binds to the hypoxia-response element (HRE) and activates expression of target genes such as VEGF (vascular endothelial growth factor). The HIF-1 pathway is essential to normal growth and development, and is involved in the pathophysiology of cancer, inflammation, and ischemia.
Using a beta-lactamase reporter-gene under control of the hypoxia response element, a cell-based assay [CellSensor(TM) HRE-bla ME-180 from Life Technologies, Carlsbad, CA] was used to measure hypoxia-induced signaling. Tox21 10K library compounds were measured for their ability to induce the reporter gene activity. The cytotoxicity of the Tox21 compound library against HRE-bla ME-180 cell line was tested in parallel by measuring cell viability using CellTiter-Glo assay (Promega, Madison, WI) in the same assay wells.
Tox21 Assay Protocol Summary:
HRE-bla ME-180 cells were dispensed at 2,000 cells per well in 6 uL of assay medium containing 0.5% dialyzed FBS into black wall/clear-bottom 1536-well plates using a Multidrop Combi (Thermo Scientific, Waltham, MA) dispenser. After the assay plates were incubated at 37C and 5% CO2 for 5 hrs, 23 nL of compounds dissolved in DMSO, positive controls or DMSO only was transferred to each well of the assay plate using a Pintool station (Kalypsys, San Diego, CA). The assay plates were incubated at 37C and 5% CO2 for 17 hrs. One uL of LiveBLAzerTM B/G FRET substrate (CCF4-AM) (Life Technologies) was added to each well using a Flying Reagent Dispenser (FRD, Aurora Discovery, San Diego, CA). After 2 hr incubation at room temperature, fluorescence intensity (405 nm excitation, 460 nm and 530 nm emissions) was measured using an Envision plate reader (PerkinElmer, Shelton, CT). For cytotoxicity, 4 ul/well of CellTiter-Glo reagent was added into the assay plates using an FRD. After 30 min incubation at room temperature, the luminescence intensity was measured using a ViewLux plate reader (PerkinElmer).
% is set by controls: 0 for no effect and ±100 for the full control effect.

| Structure (SMILES) | activity change, negative = cytotoxicity |
| --- | --- |
| CC1=CC(C)C(C=O)CC1 (stereo not given) | 3.18% (inactive) |
| Cn1c(N)c(N=O)c(=O)n(C)c1=O | 1.18% (inactive) |
| C=CCS(=O)(=O)O | 2.72% (inactive) |
| COc1cc(C(=O)N2CCCCCCC2)cc(OC)c1OC | 0.427% [at 35.3 µM] (inactive) |
| CCn1ccnc1CC1COc2ccccc2O1 (stereo not given) | -4.51% [at 35.3 µM] (inactive) |
| Cc1cc(O)cc2c1O[C@](C)(CCC[C@H](C)CCC[C@H](C)CCCC(C)C)CC2 | 5.08% [at 35.3 µM] (inactive) |
| N=c1nc(N2CCCCC2)cc(N)n1O | 0.0014% [at 35.3 µM] (inactive) |
| O=C(O)CNC(=O)c1ccc([N+](=O)[O-])cc1 | 0.0569% (inactive) |
| C[N+](C)(C)CC(O)CC(=O)[O-] (stereo not given) | 3.62% [at 35.3 µM] (inactive) |
| COC(C)(C)CCCC(C)CC=O (stereo not given) | 8.22% (inactive) |
| O=C1CCCC(=O)C1 | 0.967% (inactive) |
| CC/C=C\CC/C=C/CO | 0.706% (inactive) |
| NS(=O)(=O)c1ccc(C(=O)O)cc1 | 2.67% [at 35.3 µM] (inactive) |
| CC(=O)N(CC(O)CO)c1c(I)c(C(=O)NCCO)c(I)c(C(=O)NCC(O)CO)c1I (stereo not given) | -0.135% [at 35.3 µM] (inactive) |
| CCCCOCCOCCOCCCC | 6.87% (inactive) |
| CCO/C([O-])=N/c1c[n+](N2CCOCC2)no1 | 15.6% [at 35.3 µM] (inactive) |
| CC(C[N+](C)(C)C)OC(N)=O (stereo not given) | -1.22% [at 35.3 µM] (inactive) |
| C=C1CC[C@H]2C[C@@H]1C2(C)C | -1.38% (inactive) |
| Oc1ccc(C2CNCCc3c2cc(O)c(O)c3Cl)cc1 (stereo not given) | 0.894% [at 35.3 µM] (inactive) |
| CO/N=C(/C(=O)N[C@@H]1C(=O)N2C(C(=O)OCOC(=O)C(C)(C)C)=C(C)CS[C@H]12)c1csc(N)n1 | 0.507% [at 35.3 µM] (inactive) |

| Structure (SMILES) | activity change, negative = cytotoxicity |
| --- | --- |
| CCOC(=O)c1c(C)n(C)c2ccc(O)cc12 | -0.114% [at 35.3 µM] (inactive) |
| O=C1NC(=O)[C@@]2(CCOc3ccc(F)cc32)N1 | 8.99% [at 35.3 µM] (inactive) |
| NC(=O)c1cn(Cc2c(F)cccc2F)nn1 | -0.846% [at 35.3 µM] (inactive) |
| CCCCCSCCCCC | 6.65% (inactive) |
| CCCc1cc(C(N)=S)ccn1 | -0.748% [at 35.3 µM] (inactive) |
| CCOC(=O)C(=O)OCC | 4.15% (inactive) |
| CC(=O)Nc1c(I)cc(I)c(C(=O)O)c1I | -0.468% [at 35.3 µM] (inactive) |
| COc1nc(N)nc2c1ncn2[C@@H]1O[C@H](CO)[C@@H](O)[C@@H]1O | -7.22% [at 35.3 µM] (inactive) |
| CC(=O)OCC(=O)[C@@]1(O)CCC2C3CCC4=CC(=O)CC[C@]4(C)C3[C@@H](O)C[C@@]21C (stereo not given in full) | -12.1% [at 35.3 µM] (inactive) |
| CCCCC/C=C\CCC=O | 7.47% (inactive) |
| Cc1nc2c([nH]1)c(=O)n(C)c(=O)n2Cc1ccco1 | -1.26% [at 35.3 µM] (inactive) |
| Cc1sccc1Br | 8.35% [at 35.3 µM] (inactive) |
| CC(C)NC(=O)NC(C)C | 2.47% (inactive) |
| N#Cc1ccc(C2CCCc3cncn32)cc1 (stereo not given) | -6.33% [at 35.3 µM] (inactive) |
| CC(C)CCCC(C)N (stereo not given) | -10.8% [at 35.3 µM] (inactive) |
| Nc1ccccc1S(=O)(=O)O | 3.71% (inactive) |
| CC(=O)c1ccccc1O | 5.87% (inactive) |
| CCCCCCOC(=O)CCCCC(=O)OCCCCCC | 0.659% (inactive) |
| C[C@@H]1CCN(C(=O)[C@H](CCCN=C(N)N)NS(=O)(=O)c2cccc3c2NC[C@H](C)C3)[C@@H](C(=O)O)C1 | 3.2% [at 35.3 µM] (inactive) |
| CCN(Cc1ccncc1)C(=O)C(CO)c1ccccc1 (stereo not given) | 26.6% [at 35.3 µM] (inactive) |

From PubChem BioAssay (Tox21)
